{
  "source": "PubChem BioAssay (NCATS)",
  "note": "Records with an inconclusive call do not appear. Where a call stands in place of a potency, no number is given. Active and inactive are the calls of the source. The call rests on the fitted dose curve; in most records, active means well fitted inhibition curve with a large enough effect; inconclusive means small, poorly fitted or top-dose-only effect; inactive means flat fitted curve, though single readings scatter. Potency means the concentration at half of the fitted maximal effect.",
  "data": [
    {"experiment": "BET inhibitor-based combinations targeting novel dependencies in MECOM-rearranged (r) AML: AML-191 cell line (AID 2202236; further: nearly all actives have a fitted effect of over 35% in size)", "conditions": "AML-191 viability, CellTiter-Glo luminescence, 48 h; series mostly up to 46 µM", "description": "Ecotropic viral insertion site 1 (EVI1) is located on chromosome 3q26.2 as part of the MECOM (MDS and EVI1 complex) locus. Under normal hematopoiesis, EVI1 is a regulator of hematopoietic stem cell maintenance and self-renewal and EVI1 levels decrease as the cells differentiate. In approximately 5-10% of de novo acute myeloid leukemia (AML) EVI1 is aberrantly expressed, including Chromosomal inv(3)(q21;q26.2) or t(3;3)(q21;q26.2) alterations (MECOM-r) that account for about 50% of AML with EVI1 overexpression 31. AMLs with high levels of EVI1 have a poor prognosis and an overall survival time averaging between 10-14 months. EVI1 overexpression confers resistance in leukemia cells, highlighting the need to develop new targeted therapies for EVI1 overexpressing AMLs.\nHere, we performed an unbiased chemical drug screening by evaluating the single agent activity of a collection of 2,480 oncology-focused, approved and investigational drugs (NCATS Mechanism Interrogation Plates, MIPE v5.0) against a panel of seven AML cell lines. These included four MECOM-r cell-lines (AML-191, AML-194, UCSD-AML1 and HNT-34) and three non-MECOM-r AMLs (MV4-11, OCI-AML3 and SET-2). Exploiting the mechanistic redundancy built in the library, we identified target-level sensitivities in MECOM-r AML cells and relative activity as compared to other AML subtypes.\nA collection of 2480 mechanistically annotated dugs (MIPE v5.0) was used to screen four 3q26.2 rearranged AML cell lines and three non-3q26.2 rearranged AML cell lines. This library purposely exploits redundancy by including multiple inhibitors of key onco-targets, while simultaneously encompassing mechanistic diversity, targeting more than 800 distinct mechanisms of action. Briefly, cells were seeded in 5 uL of growth media using a Multidrop Combi dispenser into 1536 well white polystyrene tissue culture treated plates (Corning) at a density of 500cells/well. For each cell-line, for each of the 2480 drugs in MIPE v5.0 library, an 11-point dose curve was generated via a 1536 pin-tool. Plates were incubated for 48 hr at standard incubator conditions, covered by a stainless steel gasketed lid to prevent evaporation. Cell viability was determined by luminescence based, Cell Titer Glo assay (Promega). In detail, 3 uL of Cell Titer Glo were added to each well and plates were incubated at room temperature for 15 min with a stainless-steel lid in place. Luminescence readings were taken using a Viewlux (PerkinElmer) with a 2 s exposure time per plate. Compound dose-response curves were normalized to DMSO and empty well controls on each plate. Quantitative drug activity data from dose-response curves was determined utilizing area Under the Curve (AUC) and Z-transformed AUC (Z-AUC, a mean-centering transformation applied to each individual cell-line screened).", "values": [
      {"smiles": "CN1C(=O)COc2c(C(=O)NC3CN4CCC3CC4)cc(Cl)cc21", "note": "(stereo not given)", "Potency": "inactive"},
      {"smiles": "COC[C@H]1OC(=O)c2coc3c2[C@@]1(C)C1=C(C3=O)[C@@H]2CC[C@H](O)[C@@]2(C)C[C@H]1OC(C)=O", "Potency": "7.42 µM (active)"},
      {"smiles": "C[C@@H]1CN(Cc2ccc(F)cc2)CCN1C(=O)COc1ccc(Cl)cc1NC(N)=O", "Potency": "7.42 µM (active)"},
      {"smiles": "Cn1c(CCCC(=O)O)nc2cc(N(CCCl)CCCl)ccc21", "Potency": "16.6 µM (active)"},
      {"smiles": "CC[C@H]1/C=C\\C=C/C[C@@H](C)[C@H](O)[C@@](C)(O)C(=O)[C@@H](C)[C@H](O)[C@@H](C)C(=O)[C@@H](C)[C@H](O)[C@@H](C)/C=C\\C(=O)O[C@@H]2[C@H](C)[C@H](CC1)O[C@]1(CC[C@H](C)[C@H](C[C@@H](C)O)O1)[C@H]2C", "Potency": "1.18 µM (active)"},
      {"smiles": "C=C(C)[C@H]1Cc2c(ccc3c2O[C@@H]2COc4cc(OC)c(OC)cc4[C@@H]2C3=O)O1", "Potency": "0.934 µM (active)"},
      {"smiles": "C[C@]12CCC(=O)C(O)=C1CC[C@@H]1[C@@H]2CC[C@]2(C)C(=O)CC[C@@H]12", "Potency": "inactive"},
      {"smiles": "O=S(=O)(F)Cc1ccccc1", "Potency": "inactive"},
      {"smiles": "COc1cccc2c1C(=O)c1c(O)c3c(c(O)c1C2=O)C[C@@](O)(C(=O)CO)CC3OC1CC(N2CCOC(OC)C2)C(O)C(C)O1", "note": "(stereo not given in full)", "Potency": "0.0053 µM (active)"},
      {"smiles": "O=C(O)c1nn(Cc2ccc(Cl)cc2Cl)c2ccccc12", "Potency": "inactive"},
      {"smiles": "N#CC(O[C@@H]1O[C@H](CO[C@@H]2O[C@H](CO)[C@@H](O)[C@H](O)[C@H]2O)[C@@H](O)[C@H](O)[C@H]1O)c1ccccc1", "note": "(stereo not given in full)", "Potency": "inactive"},
      {"smiles": "O=C1CC[C@@]2(O)[C@H]3Cc4ccc(O)c5c4[C@@]2(CCN3CC2CC2)[C@H]1O5", "Potency": "inactive"},
      {"smiles": "CC(=O)N1N=C(c2ccc(N)cc2)c2cc3c(cc2C[C@H]1C)OCO3", "Potency": "inactive"},
      {"smiles": "CC(N[C@H]1C[C@@H]1c1ccccc1)c1ccc2c(c1)OCCO2", "note": "(stereo not given in full)", "Potency": "inactive"},
      {"smiles": "Cc1[nH]ncc1-c1cc2nc([C@@H]3CC4CCN3CC4)[nH]c(=O)c2s1", "Potency": "8.33 µM (active)"},
      {"smiles": "C=C[C@H]1CN2CCC1C[C@@H]2[C@@H](O)c1ccnc2ccccc12", "note": "(stereo not given in full)", "Potency": "inactive"},
      {"smiles": "Cc1sc2c(c1C)C(c1ccc(Cl)cc1)=N[C@@H](CC(N)=O)c1nnc(C)n1-2", "Potency": "0.209 µM (active)"},
      {"smiles": "C[C@]12CC[C@H]3[C@@H](CCC4=CC(=O)CC[C@@]43C)[C@H]1CC[C@H]2OC(=O)CCC1CCCC1", "Potency": "inactive"},
      {"smiles": "C[C@@H]1CC[C@H]2[C@@H](C)C(=O)O[C@@H]3O[C@@]4(C)CC[C@@H]1[C@]32OO4", "Potency": "5.25 µM (active)"},
      {"smiles": "C/C(=C\\c1csc(C)n1)[C@@H]1C[C@@H]2O[C@@H]2CCC[C@H](C)[C@H](O)[C@@H](C)C(=O)C(C)(C)[C@@H](O)CC(=O)O1", "Potency": "0.0235 µM (active)"},
      {"smiles": "COc1ccc(C(=O)c2c(C)n(CCN3CCOCC3)c3cc(I)ccc23)cc1", "Potency": "6.61 µM (active)"},
      {"smiles": "CCCN1CCO[C@@H]2c3cc(O)ccc3OC[C@H]21", "Potency": "inactive"},
      {"smiles": "C/C(=C\\c1csc(C)n1)[C@@H]1C[C@@H]2O[C@]2(C)CCC[C@H](C)[C@H](O)[C@@H](C)C(=O)C(C)(C)[C@@H](O)CC(=O)O1", "Potency": "0.0105 µM (active)"},
      {"smiles": "C#C[C@]1(O)C=C[C@H]2[C@@H]3CCC4=CC(=O)CC[C@@H]4[C@H]3CC[C@@]21CC", "Potency": "inactive"},
      {"smiles": "CNCC(O)c1ccc(O)cc1", "note": "(stereo not given)", "Potency": "inactive"},
      {"smiles": "Cc1ccccc1-n1c(Cn2cnc3c(N)ncnc32)nc2cccc(C)c2c1=O", "Potency": "inactive"},
      {"smiles": "CCOC(=O)Nc1ccc(NCc2ccc(F)cc2)cc1N", "Potency": "inactive"},
      {"smiles": "O=C(O)CNC(=O)C1C(=O)N(C2CCCCC2)C(=O)N(C2CCCCC2)C1=O", "Potency": "inactive"},
      {"smiles": "CCN(CC)C(=O)c1ccc(C2=CC3(CCNCC3)Oc3cccc(O)c32)cc1", "Potency": "inactive"},
      {"smiles": "CN(C)CCN(C)CCc1ccc(Cl)c(Cl)c1", "Potency": "inactive"},
      {"smiles": "CC(=O)OC[C@H]1O[C@@H]([S-])[C@H](OC(C)=O)[C@@H](OC(C)=O)[C@@H]1OC(C)=O.CC[PH+](CC)CC.[Au]", "Potency": "1.05 µM (active)"},
      {"smiles": "CCCCCC[C@H]1C(=O)O[C@H](C)[C@H](NC(=O)c2cccc(NC=O)c2O)C(=O)O[C@@H](C)[C@@H]1OC(=O)CC(C)C", "Potency": "0.263 µM (active)"},
      {"smiles": "COCC1(CO)C(=O)C2CCN1CC2", "note": "(stereo not given)", "Potency": "10.5 µM (active)"},
      {"smiles": "CC(C)CC(N(C)C)C1(c2ccc(Cl)cc2)CCC1", "note": "(stereo not given)", "Potency": "inactive"},
      {"smiles": "COC(=O)[C@@H](N)CCCN=C(N)N[N+](=O)[O-]", "Potency": "inactive"},
      {"smiles": "O=C(N[C@H]1CN2CCC1CC2)c1ccc(Cl)cc1", "Potency": "inactive"},
      {"smiles": "CC1(N2CCC(n3c([C@@H]4CCCNC4)nc4ccccc43)CC2)CCCCCCC1", "Potency": "20.9 µM (active)"},
      {"smiles": "COc1ccc(N(C(=O)Oc2c(C)cccc2C)c2ccnc(Nc3ccc(N4CCN(C)CC4)cc3)n2)c(OC)c1", "Potency": "2.63 µM (active)"},
      {"smiles": "CC[C@@H](C(N)=O)N1CCCC1=O", "Potency": "inactive"},
      {"smiles": "O=C1C=CC[C@@H]2[C@H]3CCCN4CCC[C@@H](CN12)[C@@H]34", "Potency": "inactive"}
    ]}
  ]
}
